The results in this text go back to PubChem BioAssay (NCATS).

Holding throughout (experiment): Confirmatory Screen for Target Class Profiling of Small Molecule Inhibitors of Methyltransferases (AID 1745852); for activity change, negative = inhibition: % is set by controls: 0 for no effect and ±100 for the full control effect
Assay [1] has as its target Catechol O-methyltransferase (Homo sapiens) (UniProt P21964). The settings on record: MTase-Glo luminescence, SAH detection, recombinant enzyme; measured here: COMT max response; stronger effect = lower value.
The target in assay [2] is Guanidinoacetate N-methyltransferase (Homo sapiens) (UniProt Q14353). The settings on record: MTase-Glo luminescence, SAH detection, recombinant enzyme; activity change, negative = inhibition: at 57.3 µM (top of the series) unless noted; series mostly up to 57.3 µM.
The target of assay [3] is Nicotinamide N-methyltransferase (Homo sapiens) (UniProt P40261). Particulars: MTase-Glo luminescence, SAH detection, recombinant enzyme; measured here: NNMT max response; stronger effect = lower value.
For assay [4], the target named is Phenylethanolamine N-methyltransferase (Homo sapiens) (UniProt P11086). The settings on record: MTase-Glo luminescence, SAH detection, recombinant enzyme; measured here: PNMT max response; stronger effect = lower value.

Calls of active or inactive are those of the source. Calls come from the whole dose curve.
Potency is the fitted concentration of half-maximal effect.

Catechol O-methyltransferase (Homo sapiens), sequence (P21964 whole entry, looked up): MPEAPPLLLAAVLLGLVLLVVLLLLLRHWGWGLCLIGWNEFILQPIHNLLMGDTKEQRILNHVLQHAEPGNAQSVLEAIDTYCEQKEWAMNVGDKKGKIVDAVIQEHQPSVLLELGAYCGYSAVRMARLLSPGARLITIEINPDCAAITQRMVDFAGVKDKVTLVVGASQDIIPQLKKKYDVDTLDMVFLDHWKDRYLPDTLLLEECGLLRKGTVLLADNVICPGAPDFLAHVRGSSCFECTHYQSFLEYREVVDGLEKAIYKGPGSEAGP
Nicotinamide N-methyltransferase (Homo sapiens), sequence (P40261 whole entry, looked up): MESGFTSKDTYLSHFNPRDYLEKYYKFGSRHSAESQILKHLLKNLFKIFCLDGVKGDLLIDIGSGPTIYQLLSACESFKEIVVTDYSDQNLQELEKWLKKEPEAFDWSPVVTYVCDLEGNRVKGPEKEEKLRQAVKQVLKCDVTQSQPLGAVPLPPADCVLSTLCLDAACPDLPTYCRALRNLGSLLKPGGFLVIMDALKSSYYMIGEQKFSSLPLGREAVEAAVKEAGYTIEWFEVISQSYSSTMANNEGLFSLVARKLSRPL
Phenylethanolamine N-methyltransferase (Homo sapiens), sequence (P11086 whole entry, looked up): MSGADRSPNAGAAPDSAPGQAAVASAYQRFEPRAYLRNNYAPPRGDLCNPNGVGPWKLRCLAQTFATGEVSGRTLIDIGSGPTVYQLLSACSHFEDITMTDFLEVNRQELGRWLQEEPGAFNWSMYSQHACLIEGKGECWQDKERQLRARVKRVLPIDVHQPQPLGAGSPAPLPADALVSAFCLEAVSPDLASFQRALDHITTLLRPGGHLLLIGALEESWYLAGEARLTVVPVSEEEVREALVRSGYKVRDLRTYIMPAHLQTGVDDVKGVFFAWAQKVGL

In the case of `N#Cc1cnc(N2CC3CCC(C2)N3CC(F)(F)F)s1`, the values for the activity in assay [1], in assay [3] and in assay [4] were -0.326%, -7.9% and -0.128%, respectively. Besides, the activity change, negative = inhibition in assay [2] is -4.72% [at 85.7 µM].
For `Cc1cc(-c2nc3ccncc3[nH]2)c(C)[nH]1`, the activity in assay [1] is -4.56%; in assay [3], -25.8%; in assay [4] it was -11.2%. Moreover, the activity change, negative = inhibition in assay [2] is 3.2% [at 114 µM].
The corresponding values for `COc1cccc(CN2CCCC3(CCN(c4cc(C)nc(N)n4)C3)C2)c1OC` (stereo not given) are -4.01%, -4.87%, -3.6% and -7.75%.
The corresponding values for `Cc1cnc(C2CC2)n1C1CCCN(Cc2ccccc2)C1` (stereo not given) are 3.04%, -1.39%, 0.832% and 5.24%.
Take `COc1cccc(N2C(=O)NC(=NC3CCCCC3)C23CCCN(CC2CCCCC2)C3)c1` (stereo not given): the activity in assay [1] was -0.686%; in assay [3], -50.3%; in assay [4], 1.19%. Moreover, the activity change, negative = inhibition in assay [2] was 10.7%.
On the same counts, the results for `COc1ccccc1CNC(=O)C1(C)Cn2c(cc3ccccc32)C(=O)N1Cc1ccc(OC)c(OC)c1` (stereo not given) are 0%, -60.4%, -1.32% and 0%.
On the same counts, the results for `O=[S+]1([O-])NC2(CCCN(Cc3c(F)cccc3Cl)C2)COc2ccccc21` (stereo not given) are -6.32%, -5.33%, -3.56% and 2.18%.
For `Cc1ccc(CN2C(=O)c3ccc(-c4ccco4)n3CC2(C)C(=O)NCc2ccc(Cl)cc2)cc1` (stereo not given), the activity in assay [1] was 0%; in assay [3], -6.21%; in assay [4], 1.57%. In addition, the Potency entry in assay [2] was “inactive”.
Regarding `COc1ccc(CCN2C(=O)c3cc4occc4n3CC2(C)C(=O)NC2CCCCC2)cc1OC` (stereo not given), the activity in assay [1] was 2.48%; in assay [3], -47.9%; in assay [4], 1.36%. Further, in assay [2], the activity change, negative = inhibition was found to be 0%.
On the same counts, the results for `CC1CC(C)CN(S(=O)(=O)c2ccc3c(c2)oc(=O)n3CC(=O)Nc2cccc(F)c2)C1` (stereo not given) are 1.38%, -0.567%, -52.9% and 0%.
The corresponding values for `O=C(CCc1ccccc1)N1CCNc2cnc(Nc3cccnc3)nc2C1` are -28.2%, -21.6%, -41.2% and -16.6% [at 85.7 µM].
On the same counts, the results for `CN1CCC(N2CC[C@H](c3nc4ccc(C(F)(F)F)cc4[nH]3)C2)CC1` are 7.98%, 10.1%, 7.95% and 9.6% [at 85.7 µM].
Consider `CCCn1c(=O)c2ccccc2n2c(=O)n(CC(=O)c3cccc(Cl)c3)nc12`, for which the activity in assay [1] was -8.93%; in assay [3], -46.1%; in assay [4] it was -9.61%. For the same compound, the activity change, negative = inhibition in assay [2] is -4.81%.
On the same counts, the results for `CCCCN1C(=O)c2cc(C(=O)NCCc3ccccc3Cl)nn2CC1(C)C(=O)NC1CCCC1` (stereo not given) are 0.497%, -0.43%, -2.62% and 0%.
On the same counts, the results for `Cc1nn(C(=O)CCC(=O)N2CCC(Cc3nncn3CC3CC3)CC2)c2ccccc12` are 6.63%, -59.9%, 7.75% and 3.09%.
On the same counts, the results for `O=C(Nc1ccc2c(N3CCOCC3)ncnc2c1)c1cccc(Cl)c1` are -10.9%, -7.95%, -22.8% and -4.21%.
With `CN(CCc1nc2ccc(Cl)cc2[nH]1)c1cc(C2CC(O)C2)nc(N)n1` (stereo not given), the activity in assay [1] was 4.84%; in assay [3] it was -2.79%; in assay [4], 3.63%. In addition, in assay [2], the activity change, negative = inhibition worked out at 2.73%.
As for `Cc1cnc(CCNC(=O)c2n[nH]c(=O)c3ccccc23)n1C1CCCCC1`, the activity was -2.57% in assay [1], -0.405% in assay [3] and -2.34% in assay [4]. The activity change, negative = inhibition in assay [2] amounted to 5.31%.
On the same counts, the results for `COc1cccc([S+](=O)([O-])N2CCC3(C2)N=C(c2cccnc2)C(=O)N3)c1` (stereo not given) are -6.05%, -8.17%, -16.9% and -6.21%.
The corresponding values for `CCCCNC(=O)c1cccc(-c2cc(N3CCN(C)CC3)nc(N)n2)c1` are -2.86%, -3.76%, -4.09% and -5.28%.
The corresponding values for `CC1CCCCN1CCCNC(=O)c1cc2c(s1)CN(C1CCCC1)C2` (stereo not given) are 3.35%, 3.93%, 4.11% and 2.38%.
Take `Cc1oc(C(=O)O)cc1COc1ccc2c(-c3ccccc3)cc(=O)oc2c1C`: the values for the activity in assay [1], in assay [3] and in assay [4] were -34.8%, -43.8% and -32.8%, respectively. In addition, in assay [2], the Potency is 27.1 µM (active).
For `CCCn1c(=O)c2cc(F)ccc2n2c(SCc3c(F)cccc3Cl)nnc12`, the activity in assay [1] is 4.81%; in assay [3], -24.8%; in assay [4], 0.382%. For the same compound, the activity change, negative = inhibition in assay [2] stood at 0.239%.
On the same counts, the results for `CCCC1c2cccn2CCN1C(=O)NC1(CC(=O)OCC)CCCCC1` (stereo not given) are -3.29%, -5.96%, -9.82% and -0.613%.
As for `CC(C)Cn1c(=O)c2ccccc2n2c(CCC(=O)N3CCN(c4ccc(F)cc4)CC3)nnc12`, the activity is -4.42% in assay [1], -55.7% in assay [3] and -6.74% in assay [4]. In addition, the activity change, negative = inhibition in assay [2] was determined as 2.04%.
Consider `O=C(CCc1nnc2n(Cc3ccc(F)cc3)c(=O)c3ccccc3n12)N1CCC(N2CCCCC2)CC1`, for which the activity in assay [1] was 3.84%; in assay [3], -4.81%; in assay [4], 0%. Also, the activity change, negative = inhibition in assay [2] was 0%.
Consider `O=C(NCc1ccc2c(c1)OCO2)c1sc(=S)n2c1[nH]c(=O)c1cc(Cl)ccc12`, for which the activity is -44.1% in assay [1], -69.1% in assay [3] and -48.4% in assay [4]. Moreover, the Potency in assay [2] was 30.4 µM (active).
For `CCOC(=O)CC1(NC(=O)N2CCn3cccc3C2Cc2ccccc2)CCCCC1` (stereo not given), the values for the activity in assay [1], in assay [3] and in assay [4] were 2.42%, -6.48% and -4.39%, respectively. Besides, in assay [2], the Potency entry was “inactive”.
As to `Cc1ccc(NC(=O)N2CCc3c(c4ccccc4n3CC3CC3)C2)cc1`, the activity in assay [1] is 6.89%; in assay [3], 5.96%; in assay [4], 6.82%. The activity change, negative = inhibition in assay [2] was 14.5%.
The corresponding values for `COc1cccc(CN2CCCC3(CNc4ccccc4[S+](=O)([O-])N3)C2)c1` (stereo not given) are -4.83%, -12.2%, -3.23% and -8.51%.
